Test results from PubChem BioAssay (NCATS).
Inconclusive results are not listed. Where a call stands in place of a potency, no number is given. The source made the active and inactive calls. Calls come from the whole dose curve; as a rule, active = well fitted curve in the direction sought with a large enough effect; inconclusive = small, poorly fitted or top-dose-only effect, or another doubt; inactive = no such curve, though single readings can be large or run the other way.

Target: Metallo-beta-lactamase type 2 (Klebsiella pneumoniae) (UniProt C7C422)
Assay: qHTS to identify inhibitors of the New Delhi Metallo-beta-lactamase (NDM): assay validation screen against the NCATS LOPAC Collection (AID 1794843)
Details: NDM-1 enzyme, nitrocefin hydrolysis, absorbance 485 nm; series mostly up to 38.4 µM
Summary of the method: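 Absorbance at 485 nm from nitrocefin turnover (50 uM solution added), read at plateau, gives the read-out. Compounds in DMSO were incubated first with 2 nM final NDM-1 in pH 7.0 HEPES buffer containing 1 uM ZnSO4 and 0.01% Tween20.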

Sequence of Metallo-beta-lactamase type 2 (Klebsiella pneumoniae) (C7C422 whole entry, looked up): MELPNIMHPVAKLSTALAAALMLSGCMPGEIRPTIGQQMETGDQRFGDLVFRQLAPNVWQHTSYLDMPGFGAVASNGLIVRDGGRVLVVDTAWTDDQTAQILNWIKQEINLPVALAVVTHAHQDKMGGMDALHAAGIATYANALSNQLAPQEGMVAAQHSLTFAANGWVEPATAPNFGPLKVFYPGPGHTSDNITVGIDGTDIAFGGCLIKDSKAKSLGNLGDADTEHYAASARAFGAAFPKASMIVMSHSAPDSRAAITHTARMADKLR

SMILES	Potency
CN(C)c1ccc(/C=C2\C(=O)Nc3ccccc32)cc1	inactive
CN(C)CCC(c1ccc(Cl)cc1)c1ccccn1 (stereo not drawn)	inactive
CC[C@H]1OC(=O)[C@H](C)C(O[C@H]2C[C@@](C)(OC)[C@@H](O)[C@H](C)O2)[C@H](C)[C@@H](OC2O[C@H](C)C[C@H](N(C)C)[C@H]2O)[C@](C)(O)C[C@@H](C)CN(C)[C@H](C)[C@@H](O)[C@]1(C)O (stereo partly drawn)	inactive
O=c1[nH]c2cc(C(F)(F)F)ccc2n1-c1cc(C(F)(F)F)ccc1O	inactive
CC(C)CC(NP(=O)(O)O[C@@H]1O[C@@H](C)[C@H](O)[C@@H](O)[C@H]1O)C(=O)NC(Cc1c[nH]c2ccccc12)C(=O)O (stereo partly drawn)	inactive
NO	inactive
CC(=O)SCC[N+](C)(C)C	inactive
COCCOc1cc2nc[nH]c(=O)c2cc1OCCOC	inactive
NCC1OC(O[C@H]2[C@H](O)[C@@H](OC3C(O)C(N)CC(N)C3OC3OC(CO)C(O)C(O)C3N)O[C@@H]2CO)C(N)C(O)C1O (stereo partly drawn)	inactive
Oc1ccc(C2CNCc3sccc32)cc1O (stereo not drawn)	inactive
O=C(/C=C/c1ccc(O)cc1)c1ccc(O)cc1O	inactive
O=[N+]([O-])c1ccc(CSc2ncnc3c2ncn3[C@@H]2O[C@H](CO)[C@@H](O)[C@H]2O)cc1	inactive
NC(N)=NC(=O)c1nc(Cl)c(N2CCCCCC2)nc1N	inactive
CCOC(=O)C1=C(C)NC(C)=C(C(=O)OCC)C1c1c(F)c(F)c(F)c(F)c1F	inactive
NCCCS(=O)(=O)O	inactive
CCC1C(=O)OCC1Cc1cncn1C (stereo not drawn)	inactive
CC(=O)/C=C1\C(=O)N(C)c2ccccc21	inactive
CCCCCCCCCCCCCCCCCCN(CCCCCCCCCCCCCCCCCC)CCCN(CCO)CCO	inactive
CN1CCc2ccccc2Cc2[nH]c3ccccc3c2CC1	inactive

SMILES	Potency
OC[C@H]1O[C@@H](n2cnc3c(NC4CCCCC4)ncnc32)[C@H](O)[C@@H]1O	inactive
COc1cccc(C(=O)NCCN2CCN(c3ccc(Cl)cc3)CC2)c1	inactive
O=Nc1ccc2oc(=O)ccc2c1	inactive
COc1cc2c(CCNC(C)=O)c[nH]c2cc1Cl	inactive
Nc1nc(Cl)nc2c1ncn2[C@@H]1O[C@H](COP(=O)(O)OP(=O)(O)OP(=O)(O)O)[C@@H](O)[C@H]1O	inactive
NCCSSCCN	inactive
CC[C@@H](C)[C@H]1O[C@]2(CC[C@H]1C)C[C@@H]1C[C@@H](CC=C(C)[C@@H](O[C@H]3C[C@H](OC)[C@@H](O[C@H]4C[C@H](OC)[C@@H](O)[C@H](C)O4)[C@H](C)O3)[C@@H](C)C=CC=C3CO[C@@H]4[C@H](O)C(C)=C[C@@H](C(=O)O1)[C@]34O)O2	inactive
O=P(O)(O)C(Cl)(Cl)P(=O)(O)O	inactive
CN[C@H](CC(C)C)C(=O)N[C@H]1C(=O)N[C@@H](CC(N)=O)C(=O)N[C@H]2C(=O)N[C@H]3C(=O)N[C@H](C(=O)N[C@H](C(=O)O)c4cc(O)cc(O)c4-c4cc3ccc4O)[C@H](O)c3ccc(c(Cl)c3)Oc3cc2cc(c3O[C@@H]2O[C@H](CO)[C@@H](O)[C@H](O)[C@H]2O[C@H]2C[C@](C)(N)[C@H](O)[C@H](C)O2)Oc2ccc(cc2Cl)[C@H]1O	inactive
N#C/C(=C\c1ccc(O)c(O)c1)C(=O)c1ccc(O)c(O)c1	inactive
C=CC(N)CCC(=O)O (stereo not drawn)	inactive
CN(C)C(N)=NCCC[C@H](N)C(=O)O	inactive
NC(=O)C(=O)O	inactive
CCC(CO)Nc1nc(NCc2ccccc2)c2ncn(C(C)C)c2n1 (stereo not drawn)	inactive
COc1ccc2c(c1)CCC1C2CC[C@@]2(C)C1CC[C@@H]2NCCCCCCN1C(=O)CCC1=O (stereo partly drawn)	inactive
COc1cc(OC)cc(-c2cc3cnc(N)nc3nc2NC(=O)NC(C)(C)C)c1	inactive
O=C(O)CC[C@@H](C(=O)O)N1C(=O)c2ccccc2C1=O	inactive
O=C(Nc1ccccc1)c1cc([N+](=O)[O-])ccc1Cl	inactive
CC1CN(S(=O)(=O)c2cccc3cnccc23)CCN1 (stereo not drawn)	inactive
